Bioassay records as filed in PubChem.
Rows were chosen to be rich in hits. Some 6.7% of all compounds tested hit in one or more screens of this group.
MCF10A rerep – inducers of DNA re-replication in MCF 10A breast cells | MCF 10A DNA re-replication, Hoechst nuclear intensity, 48 h | Potency, µM (series often up to 46.1 µM), hits mostly activators | hit rate 2.9% among 350,000; note: nearly all actives have a fitted effect of over 50% in size
KB-V1 MDR tox – kills drug-selected multidrug resistant KB-V1 cells; KB-V1 MDR cells viability, CellTiter-Glo, 72 h; Potency, µM (series often up to 46.1 µM), actives largely listed as cytotoxic; hit rate 3.4% among 400,000; AID 1347076; note: nearly all actives have a fitted effect of over 60% in size
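Potencies derive from concentration-effect curves fitted to normalized luminescence (CellTiter-Glo) of KB-V1 cells treated for 72 h at 37 degrees C in phenol-red-free DMEM containing 10% FBS.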
PINK1 expr mod – PINK1 expression modulation; hit rate 0.2% among 410,000; PINK1 immunofluorescence, high-content cytometry, 24 h; Potency, µM (top dose mostly 76.6 µM), most hits filed as activators; AID 624263; active = well fitted activation curve with a large enough effect; inconclusive = small, poorly fitted or top-dose-only effect; cell line not stated here; note: nearly all actives have a fitted effect of over 65% in size
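Readout is PINK1 immunofluorescence, quantified alongside mitochondrial, cell and nuclear markers by laser-scanning microplate cytometry. Cells from a stable line were exposed to compound titrations (5 concentrations) for 24 hours, with CCCP controls.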
KB-3-1 cytotox – KB-3-1 parental cell cytotoxicity; hit rate 1.4% among 400,000; KB-3-1 viability, CellTiter-Glo ATP luminescence, 72 h; Potency, µM (titrated, usually from 46.1 µM), actives largely listed as cytotoxic; note: nearly all actives have a fitted effect of over 60% in size
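Parental KB-3-1 viability, qHTS format: 72 h compound exposure, 37 °C; CellTiter-Glo; media-only wells and DMSO plates as controls; concentration-effect fits on corrected data.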
SW480 rerep – induces DNA re-replication in SW480 colon adenocarcinoma cells | Potency, µM (titrated, usually from 46.1 µM), hits mostly activators | hit rate 1.8% among 340,000 | AID 624297 | SW480 DNA re-replication, Hoechst DNA content imaging, 48 h; note: nearly all actives have a fitted effect of over 55% in size
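Image-based read-out: total Hoechst fluorescence of nuclei (405 nm excitation, 500-530 nm emission), with hits raising the fraction of high-intensity nuclei. SW480 colon cells incubated 48 hr with compounds at 37 C.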
Numbers stand for hits; i = inactive; ? = inconclusive; nt = no result given; [ ] = dose if it differs, or a comment. Unless noted, calls come from the whole dose curve; as a rule, active = well fitted curve in the direction sought with a large enough effect; inconclusive = small, poorly fitted or top-dose-only effect, or another doubt; inactive = no such curve, though single readings can be large; an effect the other way counts as inactive or inconclusive.

SMILES | MCF10A rerep | KB-V1 MDR tox | PINK1 expr mod | KB-3-1 cytotox | SW480 rerep
O=C1C2C3C=CC(CO)(O3)C2C(=O)N1c1ccccc1-c1ccccc1 (configuration not stated) | 7.3µM | i | nt | i | 10µM
Cc1ccc(S(=O)(=O)N2c3cc(C)ccc3OCC2C(C)(C)C)cc1 (configuration not stated) | 16.4µM | ? | i | ? | ?
N=C1SCC(=O)N1c1ncc(Cc2ccccc2Cl)s1 | 18µM | i | i | i | ?
N#C/C(=C/c1ccc(N2CCCCC2)cc1)c1cccc(F)c1 | i | ? | ? | i | i
Cc1cc(NC(=O)c2cccc(S(=O)(=O)N(C)C)c2)n(-c2ccccn2)n1 | ? | 9.2µM | i | i | i
Cn1c(=O)c2c(nc(NCc3ccco3)n2C/C=C/c2ccccc2)n(C)c1=O | ? | 3.3µM | i | i | ?
COc1cc(NC2=Nc3cccc4cccc2c34)cc(OC)c1OC | ? | 2.59µM | i | i | ?
CCC(=O)Nc1ccc(NC(=O)c2ccco2)c(OC)c1 | i[9.22 µM] | i | i | i | i
O=C(Nc1ccccc1F)c1ccc(CN2CCc3ccccc3C2)cc1 | ? | 21µM | i | 9.2µM | ?
COCOCCn1cc(CN2CCS(=O)(=O)N(Cc3ccc(-c4cccc(N(C)C)c4)cc3)C(C(C)C)C2=O)nn1 (configuration not stated) | nt | i | i | i | nt
Nc1ccn(C(C=O)CC(C=O)CO)c(=O)n1 (configuration not stated) | nt | i | i | i | nt
O=C(NCc1ccccn1)C1CC(c2ccc(Cl)c(Cl)c2)=NO1 (configuration not stated) | 11.2µM | ? | i | ? | i
COc1ccc(/C=C2/N=C(SC3CCOC3=O)N(c3cccc(OC)c3)C2=O)cc1 (configuration not stated) | i | i | i | i | i
CN(C)c1ccc(/C=[N+]2\C(=O)CC(=O)NC2=O)cc1 | nt | i | nt | i | nt
CCOc1cccc(C(=O)N(Cc2cccc(F)c2)C2CCS(=O)(=O)C2)c1 (configuration not stated) | i | i | i | i | i
Cc1occc1C(=O)N/N=C/c1ccc2c(c1)OCO2 | i | 7.31µM | i | 14.6µM | i
CCOC(=O)C1(C(F)(F)F)N=C(C(F)(F)F)Nc2ccc(F)cc21 (configuration not stated) | i | ? | i | i | 13µM
CNc1ccc(-c2cccc(C#N)c2)cn1 | nt | i | i | i | nt
CNC(=O)c1cc2c(=O)n3cc(C)ccc3nc2n(C(C)C)c1=N | 7.1µM | i | i | i | ?
COc1ccc(NC(=O)NC(C)c2ccncc2)cc1OC (configuration not stated) | i | i | 11µM | i | i
CN(c1cccc(NC(=O)CN(c2cccc(Cl)c2)S(=O)(=O)c2ccc(Cl)cc2)c1)S(C)(=O)=O | i | 18.4µM | i | ? | nt
O=[N+]([O-])c1ccc(N/N=C/c2c[nH]c3ccccc23)cc1 | ? | ? | i | ? | ?
COc1cc(C=O)cc(OC)c1[N+](=O)[O-] | nt | i | nt | i | nt
CCN(CC)c1nc2ccccc2nc1C(=O)Nc1ccc(C(C)=O)cc1 | nt | i | i | i | nt
O=C(NCc1nc2ccccc2n1Cc1ccccc1Cl)c1ccccc1 | nt | nt | i | nt | nt
SMILES | MCF10A rerep | KB-V1 MDR tox | PINK1 expr mod | KB-3-1 cytotox | SW480 rerep
CCn1c(CNc2ccc(OC)cc2)nnc1SCC(=O)Nc1ccc(F)cc1 | i | 20.6µM | i | i | i
COc1ccccc1NC(=O)C1=C(C)N(c2ccccc2)C(=S)NC1c1cccc(C(F)(F)F)c1 (configuration not stated) | i | 8.2µM | i | ? | i
O=C(N/N=C/c1cccnc1)c1cccc(Cl)c1 | i | ? | i | i | i
O=C(Nc1ccc2nc(SCC(=O)N3CCc4ccccc43)sc2c1)c1ccc(F)cc1 | nt | nt | i | nt | nt
CC1(C)Cc2nc3oc4c(=O)n(CC(=O)Nc5cccc(Cl)c5)cnc4c3cc2CO1 | i | i | i | i | 18µM
O=C(N/N=C\c1cccc(Cl)c1)c1n[nH]c2c1CCCC2 | ? | i | i | i | i
CCCCC(=O)O[C@]1(C(=O)CO)CCC2C3CCC4=CC(=O)CCC4(C)C3C(O)CC21C (some centres not stated) | i | nt | nt | nt | i
CC(=O)c1c(O)c(C)c(O)c2c1OC1=CC(=O)C(C(C)=O)C(=O)[C@@]12C (some centres not stated) | 3.7µM | i | i | ? | i
Cc1ccc(OCCn2c(Br)nc3c2c(=O)n(C)c(=O)n3C)cc1 | i | ? | i | 21µM | i
c1ccc(C(c2ccccc2)N2CCN(c3nc4ccccc4n4cnnc34)CC2)cc1 | 7.31µM | 9.2µM | i | 23.1µM | i
C=CCn1c(COc2ccc(OC)cc2)nnc1SCn1nnc2ccccc2c1=O | i | 21µM | i | i | i
COP(=O)(OC)c1nc(-c2cccc3ccccc23)oc1N1CCOCC1 | i | i | i | i | i
O=C(CSc1nc2c([nH]c3ccccc32)c(=O)n1-c1ccccc1F)Nc1ccccc1C(F)(F)F | nt | nt | i | nt | nt
Cc1ccc(F)cc1NC(=O)c1ccc(NS(=O)(=O)c2ccc(Br)s2)cc1 | ? | 16µM | i | i | ?
COc1ccc(Cn2c(CCC(=O)Nc3cc(OC)c(OC)c(OC)c3)nc3cccnc32)cc1 | nt | i | i | i | nt
CC(C)(C)OC(=O)C[C@@H]1C/C=C\C[C@@H](CC(=O)NCCO)C(=O)NC[C@@H](c2ccccc2)OC1=O | i | i | i | i | i
Cc1cc2c(n1-c1ccc(Br)cc1)CC(C)(C)CC2=O | i | 25.9µM | i | i | i
O=C(/C=C/[C@H]1O[C@@H](n2cnc3c(NC(=O)c4ccccc4)ncnc32)[C@H](O)[C@@H]1O)NCC1CCCCC1 | nt | i | i | i | nt
CN(Cc1ccccc1N1CCCC1)C(=O)c1cc2cc(Cl)ccc2o1 | 15µM | ? | i | ? | i
Cc1cc(NC(=O)c2ccccc2Cl)ccc1NC(=O)c1ccccc1Cl | i | i | i | i | i
CCN(CC)C(=O)CSc1nc(C)cc(C)c1C#N | i | i | i | i | i
O=C(CSc1nnc(-c2ccccc2)c(-c2ccccc2)n1)N1CCOCC1 | i | i | i | i | i[9.22 µM]
Cc1cc(C)c2c(=O)cc(C(=O)NCc3ccccc3)oc2c1 | i | i | i | i | i
CCOC(=O)C(C)(C)N(Cc1ccc(Cl)cc1)S(=O)(=O)c1ccc(Cl)c([N+](=O)[O-])c1 | 13µM | nt | nt | nt | ?
COc1ccc(C(=O)OCC(=O)c2c[nH]c3ccccc23)cc1OC | i | i | ? | i | i
COc1ccc(NC(=S)NC(=O)c2ccccc2)cn1 | i | i | i | i | ?
CCSc1nc(-c2ccc(OC)cc2)n(-c2nc3ccccc3s2)n1 | i | 12µM | i | i | i
